# Compound activity deposited in PubChem by National Center for Advancing Translational Sciences (NCATS).
# Only some compounds are listed: those with a hit (about 2% of all), similar ones and a draw of the others.
# NPSR antagonist = antagonists of human neuropeptide S receptor cAMP signaling. Q6W5P4. CHO-NPSR cells, cAMP TR-FRET, antagonist mode. Potency, µM (top dose mostly 38.3 µM), actives largely listed as inhibitors. 1% of 220,000 active. AID 1461; also: nearly all actives have a fitted effect of over 50% in size
# Target sequence (Q6W5P4 whole entry, looked up): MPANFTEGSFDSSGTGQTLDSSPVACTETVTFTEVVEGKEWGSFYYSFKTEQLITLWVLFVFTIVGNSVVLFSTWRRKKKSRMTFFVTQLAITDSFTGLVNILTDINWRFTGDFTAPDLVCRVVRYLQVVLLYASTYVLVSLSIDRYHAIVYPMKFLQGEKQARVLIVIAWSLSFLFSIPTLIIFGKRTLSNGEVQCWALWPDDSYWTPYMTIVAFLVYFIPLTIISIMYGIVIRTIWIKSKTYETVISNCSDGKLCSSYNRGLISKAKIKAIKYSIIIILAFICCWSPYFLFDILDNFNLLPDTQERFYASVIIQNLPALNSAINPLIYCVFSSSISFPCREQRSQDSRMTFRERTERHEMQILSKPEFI
# PKM2 act = increases activity of human pyruvate kinase M2. P14618. purified PKM2, Kinase-Glo ATP luminescence, activation; response scale: 0% is enzyme alone, no compound. Potency, µM (series often up to 57.5 µM), usual class: activators. 0.34% of 260,000 active. AID 1631; also: nearly all actives have a fitted effect of over 55% in size
#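 Purified hPK-M2 (>95%) run at intermediate activity with 0.1 mM ADP and 0.5 mM PEP in 50 mM imidazole pH 7.2, KCl, MgCl2; 1 h room temperature. ATP formed read by Kinase-Glo luminescence; normalized to uninhibited and no-enzyme controls.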
# ClpP mod = qHTS Assay for Activators of ClpP; ATP-dependent Clp protease proteolytic subunit (Bacillus subtilis (strain 168)), P80244; purified B. subtilis ClpP, FRET peptide cleavage, 20 min; Potency, µM (titrated, usually from 57.5 µM); 1.9% of 340,000 active; AID 651965, 2013; active = well fitted falling curve with a large enough effect; inconclusive = small, poorly fitted or top-dose-only effect; inactive = no such curve, though single readings can be large or run the other way; also: the source files actives as falling curves though it sought activators and does not explain the sign; nearly all actives have a fitted effect of over 65% in size
# Target sequence (P80244 whole entry, looked up): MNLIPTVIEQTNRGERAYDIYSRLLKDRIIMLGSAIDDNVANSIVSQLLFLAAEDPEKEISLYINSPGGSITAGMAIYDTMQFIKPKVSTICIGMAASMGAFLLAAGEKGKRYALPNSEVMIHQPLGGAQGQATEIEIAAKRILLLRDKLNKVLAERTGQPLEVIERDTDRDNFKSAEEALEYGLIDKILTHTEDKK
#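 Buffer: 100 mM Tris/HCl pH8, 100 mM KCl, 0.05% low protease BSA, 2.5% glycerol, 0.01% Tween-20. ClpP 10 microg/mL final; 20 min RT; delta FRET normalized to ADEP and DMSO controls.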
# IL-2 act = activates IL-2 in a cell-based reporter assay; activation, % (series mostly up to about 46 µM); IL-2 activation reporter assay, cell-based qHTS; stimulated with anti-CD3/CD4/CD28 beads; in transgenic mouse T cells; 0.065% of 360,000 active; in the data active = activation above about 50%; inconclusive = mostly about 30% to 49%
#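 Readout is EGFP and DsRed signal by fluorescent plate cytometry after 18 h at 37 degrees C. Transgenic mouse T cells (750/well) received compound for 60 min before bead stimulation (anti-CD3, anti-CD4, anti-CD28); memory T cells served as non-tolerant control.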
# Numbers stand for hits; . = inactive; ? = inconclusive; / = no result given; [ ] = dose if it differs, or a comment. Unless noted, calls follow the shape of the dose curve; as a rule, active = well fitted curve in the direction sought with a large enough effect; inconclusive = small, poorly fitted or top-dose-only effect, or another doubt; inactive = no such curve, though single readings can be large; an effect the other way counts as inactive or inconclusive.
SMILES,NPSR antagonist,PKM2 act,ClpP mod,IL-2 act
CCOc1ccc2nc(C)cc(C(=O)O)c2c1,.,.,3.2µM,.
O=C(NNC(=O)c1ccccc1Cl)c1cc2cc(OC(F)(F)F)ccc2[nH]1,.[7.67 µM],.,15.8µM,.
CN(C)S(=O)(=O)c1cccc(-c2nn(-c3ccccc3)cc2/C=C2\SC(=S)NC2=O)c1,7.9µM,.,.,.
COC(=O)c1c(NC(=O)c2ccccc2N(C)S(=O)(=O)c2ccccc2)sc2c1CCCC2,.,.,?,.
FC(F)(F)C(Oc1nc(NC2CCCCC2)nc(N2CCOCC2)n1)C(F)(F)F,10µM,.,.,.
CCOC(=O)c1sc(=NC(=O)c2ccc(OC(C)C)cc2)n(C)c1C,5µM,.,/,.
CCOc1ccc(CC(=O)N2CCc3cc(OC)c(OC)cc3C2COc2ccc3c(C)cc(=O)oc3c2)cc1 (stereo not drawn),/,/,.,/
CN(c1ccccc1C(=O)Nc1ccc2c(c1)n(C)c(=O)n2C)S(C)(=O)=O,/,.,.,.
O=S(=O)(c1ccc2c(c1)OCCO2)C1CCC(S(=O)(=O)c2c(F)cccc2F)CC1 (stereo not drawn),/,/,/,.
N#Cc1ccccc1NC(=O)COC(=O)c1ccc(S(=O)(=O)N2CCCC2)cc1,.,.,.,.
COc1cc(/C=C2\SC(=O)NC2=O)ccc1Oc1ccc([N+](=O)[O-])cc1[N+](=O)[O-],10µM,.,/,.
CCn1c(=O)cc(SCC(=O)Nc2ccc(C)cn2)c2ccccc21,.,.,.,.
O=C(c1ccc(Oc2ccc(C(F)(F)F)cc2[N+](=O)[O-])cc1)N1CCOCC1,.,.,.,.
CCOC(=O)c1ccc(Nc2nc(-c3cccnc3)nc3ccccc23)cc1,?,.,28µM,.
O=C(NCC(=O)N1CCN(S(=O)(=O)c2ccccc2F)CC1)c1ccc2c(c1)OCO2,/,/,/,.
O=C(O)c1sccc1S(=O)(=O)Nc1ccccc1N1CCCCC1,/,.,/,/
O=c1nc2c(-c3ccc(F)cc3Cl)n[nH]n2c2ccccc12,/,/,.,/
Cc1c(Cl)cccc1NC(=O)N1CCN(Cc2cc(=O)n3nc(-c4ccccc4F)sc3n2)CC1,/,/,.,/
CC(C)c1nc2c([nH]1)c(=O)n(C)c(=O)n2C,.,.,.,.
CC(CNC(=O)COC(=O)c1cccs1)c1ccccc1 (stereo not drawn),/,/,.,.
COc1cc(C2C(C(=O)c3ccc(C)o3)=C(O)C(=O)N2CCCn2ccnc2)cc(OC)c1OC (stereo not drawn),/,.,25µM,.
CCOc1ccc(CN(C(=O)c2ccccn2)c2ccc(OC)c(Cl)c2)cc1,/,/,.,.
CCOC(=O)C1CCN(C(=O)COC(=O)c2nc3nc(C)cc(C)n3n2)CC1,/,/,.,.
COc1ccc(-c2cc3nc(NCc4ccc(C)cc4C)n(C)c(=O)c3s2)cc1OC,/,/,?,.
COc1cc(/C=C/C(=O)OCC(=O)Nc2ccc(C)cc2[N+](=O)[O-])ccc1O,.,17.8µM,.,.
SMILES,NPSR antagonist,PKM2 act,ClpP mod,IL-2 act
Cc1cccc(NC(=O)c2cc(-c3ccc(C)s3)nc3ccccc23)n1,.,.,15.8µM,.
N=C1CCCN1CC(=O)c1ccc(Cl)cc1,.,.,.,.
CC(C)(C)N1C(=O)c2ccc(C(=O)Nc3ccc(-c4nc5ccccc5[nH]4)cc3)cc2C1=O,.,.,?,.
CC(=O)C(C)Oc1cc(C)cc2oc(=O)c(C)c(C)c12 (stereo not drawn),.,.,3.2µM,.
CCN1/C(=C/c2ccc3cccc(C)c3[n+]2CC)Sc2ccccc21,10µM,.,.,54.0
CCCC(=O)N1CC(=O)Nc2ccc(C)cc2C1c1ccccc1 (stereo not drawn),/,/,17.8µM,.
Cc1cccc(Cn2c(-c3ccccc3)nc3ccccc32)c1,/,/,.,/
O=c1[nH]c2c(s1)C(c1cccnc1)C1C3CCC(C3)C1S2 (stereo not drawn),.,.,.,.
CC(C(=O)N1CCN(Cc2ccccc2)CC1)n1ncn2cccc2c1=O (stereo not drawn),/,.,.,.
CC1CCN(C(=O)c2ccccc2SCC(=O)NCC2CCCCC2)CC1,/,/,22µM,.
Nc1ccccc1C(=O)NC(=O)Nc1ccc(Oc2ncc(Br)cn2)c(Cl)c1,/,/,22.4µM,.
O=C(NCCc1ccccc1)c1cc2ccccc2oc1=O,/,.,.,.
N#Cc1c(-c2ccccc2)cc(-c2cccs2)nc1SCC(=O)O,/,/,.,.
CCCc1cc(=O)oc2cc(C)cc(OCC(=O)Nc3ccccn3)c12,/,/,.,.
CCCn1nc(Oc2nc(SC)nc(N(C)C)n2)ccc1=O,.,.,25µM,.
O=C(O)c1ccccc1Nc1cc(Cl)c2nonc2c1[N+](=O)[O-],/,.,/,.
CC(CNC(=O)Cn1c(-c2cccs2)cc2cc(Cl)ccc21)c1ccccc1 (stereo not drawn),/,/,25.1µM,/
CC(C)(C)C1C/C(=C/c2ccccn2)C(=O)/C(=C/c2ccccn2)C1 (stereo not drawn),2µM,.,.,.
O=C(NC12CC3CC(CC(C3)C1)C2)c1ccc(-c2ccc(Br)cc2)o1,.,.,32µM,.
CN1C(=O)Cc2cc(S(=O)(=O)NCc3c(F)cccc3Cl)ccc21,/,14µM,/,.
COC(=O)c1cc(NS(=O)(=O)c2ccc(NCc3cccnc3)c([N+](=O)[O-])c2)cc(C(=O)OC)c1,.,.,28µM,.
OC(COCc1cccs1)CN1CCN(c2ccccc2Cl)CC1 (stereo not drawn),.,.,.,.
COC(=O)c1cc2ccccc2c(-c2c(OC)c(C(=O)OC)cc3ccccc23)c1OC,?,.,25µM,.
Cc1cc(C)nc(SCc2cc(=O)c(OC(=O)c3ccc(S(=O)(=O)N(C)C)cc3)co2)n1,.,.,2.8µM,.
COC(=O)C1=CN(Cc2ccc(OC)cc2)C=C(C(=O)OC)C1c1cc(OC)c(OC)c(OC)c1,/,/,/,.
SMILES,NPSR antagonist,PKM2 act,ClpP mod,IL-2 act
Cc1ccc2nc(-c3ccc(SCC(=O)Nc4nc(C)cs4)nc3)[nH]c2c1,.,.,7.9µM,.
Cc1oc2ccc(NS(=O)(=O)c3ccc(C(C)(C)C)cc3)cc2c1C(=O)Nc1ccccc1,?,.,.,.
CC(C)(C)c1ccc(S(=O)(=O)/C=C/C#N)cc1,20µM,/,.,/
COc1cc([C@@H]2c3cc4c(cc3[C@@H](O)[C@H]3COC(=O)[C@H]23)OCO4)cc(OC)c1O[Si](C)(C)C(C)(C)C,10µM,.,.,.
Cc1nc(N/N=C/c2ccccn2)sc1C,4µM,.,.,.
O=S(=O)(NCC1CCC(NS(=O)(=O)c2c(F)cccc2F)CC1)c1ccc2c(c1)OCCO2 (stereo not drawn),/,/,/,.
N#CC(C(=O)NCc1ccccc1)c1nc2ccccc2nc1N1CCCC1 (stereo not drawn),.,.,.,152.8
COc1cc(-c2nc3ccccn3c2/N=C/c2cccc(F)c2)ccc1O,.,.,.,.
O=c1cc(-c2ccccc2)[nH]c2nc3ccccc3n12,.,.,11µM,.
CN(c1ccc(C(=O)Nc2ccc3c(c2)n(C)c(=O)n3C)cc1)S(C)(=O)=O,/,/,25µM,.
O=c1c2c3c(sc2[nH]c(=S)n1Cc1ccco1)CCC3,?,11.2µM,.,.
